Measurements: PubChem BioAssay AID1159580 (chemical genetic matrix, 2015)
About 2,000 (36%) of roughly 5,500 compounds were called active. Another 18% or so got no clear call; they are omitted. Rule as the data show it: active = normalized growth mostly below about 0.91 (no sharp cut-off); inconclusive = no clear call, values can overlap the other calls; inactive = mostly above about 0.92. Some of the results follow.

Experiment: chemical genetic growth profiling, strain panel (AID 1159580);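 also: tested at 20 µM; growth read once vehicle control cultures reached saturation at 30 °C; 1 = growth at the plate median or of vehicle wells; lower values mean less growth of the strain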
Conditions: growth OD

Measured: normalized growth

C=C1[C@H]2CC[C@@]3(C)[C@H](c4ccoc4)OC(=O)C[C@]13O[C@H]1C[C@H](O)C(C)(C)[C@H](CC(=O)OC)[C@]12C
inactive: S. cerevisiae deletion strains, locus YJR066W, strain TOR1, stronger effect = lower value 0.936 | S. cerevisiae deletion strains, locus YJR075W, strain HOC1, stronger effect = lower value 0.994 | S. cerevisiae deletion strains, locus YKL009W, strain mrt4, stronger effect = lower value 0.997 | S. cerevisiae deletion strains, locus YKL068W, stronger effect = lower value 1.02 | S. cerevisiae deletion strains, locus YKL085W, strain MDH1 (second series), stronger effect = lower value 1 | S. cerevisiae deletion strains, locus YKL085W, strain MDH1, stronger effect = lower value 1 | S. cerevisiae deletion strains, locus YKL160W, strain elf1, stronger effect = lower value 0.998 | S. cerevisiae deletion strains, locus YKR001C, strain vps1, stronger effect = lower value 1.01 | S. cerevisiae deletion strains, locus YKR026C, strain gcn3, stronger effect = lower value 1.02 | S. cerevisiae deletion strains, locus YKR091W, strain srl3, stronger effect = lower value 1.02 | S. cerevisiae deletion strains, locus YLL001W, strain dnm1, stronger effect = lower value 1.01 | S. cerevisiae deletion strains, locus YLL026W, stronger effect = lower value 1.01 | S. cerevisiae deletion strains, locus YLL041C, strain sdh2, stronger effect = lower value 1.01 | S. cerevisiae deletion strains, locus YLR027C, strain aat2, stronger effect = lower value 1.01 | S. cerevisiae deletion strains, locus YLR039C, strain RIC1, stronger effect = lower value 0.969 | S. cerevisiae deletion strains, locus YLR058C, strain SHM2, stronger effect = lower value 1.01 | S. cerevisiae deletion strains, locus YLR102C, strain apc9, stronger effect = lower value 1.01 | S. cerevisiae deletion strains, locus YLR113W, strain HOG1, stronger effect = lower value 1.04 | S. cerevisiae deletion strains, locus YLR221C, strain rsa3, stronger effect = lower value 1.03 | S. cerevisiae deletion strains, locus YLR258W, strain gsy2, stronger effect = lower value 1 | S. cerevisiae deletion strains, locus YLR262C, strain YPT6 (second series), stronger effect = lower value 0.994 | S. cerevisiae deletion strains, locus YLR262C, strain YPT6, stronger effect = lower value 0.938 | S. cerevisiae deletion strains, locus YLR268W, strain sec22, stronger effect = lower value 1.01 | S. cerevisiae deletion strains, locus YLR320W, strain mms22, stronger effect = lower value 1.03 | S. cerevisiae deletion strains, locus YLR342W, strain FKS1, stronger effect = lower value 1.02 | S. cerevisiae deletion strains, locus YLR357W, strain rsc2, stronger effect = lower value 1.03 | S. cerevisiae deletion strains, locus YLR370C, strain arc18, stronger effect = lower value 1 | S. cerevisiae deletion strains, locus YLR371W, strain rom2, stronger effect = lower value 1.02 | S. cerevisiae deletion strains, locus YLR384C, strain iki3, stronger effect = lower value 1.01 | S. cerevisiae deletion strains, locus YLR418C, strain cdc73, stronger effect = lower value 0.997 | S. cerevisiae deletion strains, locus YML016C, strain PPZ1, stronger effect = lower value 1 | S. cerevisiae deletion strains, locus YML032C, strain rad52, stronger effect = lower value 1.01 | S. cerevisiae deletion strains, locus YML120C, strain ndi1, stronger effect = lower value 0.998 | S. cerevisiae deletion strains, locus YML124C, strain tub3, stronger effect = lower value 1.02 | S. cerevisiae deletion strains, locus YMR058W, strain fet3, stronger effect = lower value 1.05 | S. cerevisiae deletion strains, locus YMR078C, strain ctf18, stronger effect = lower value 1.02 | S. cerevisiae deletion strains, locus YMR125W, strain sto1, stronger effect = lower value 1 | S. cerevisiae deletion strains, locus YMR129W, stronger effect = lower value 1.01 | S. cerevisiae deletion strains, locus YMR205C, strain PFK2, stronger effect = lower value 1.01 | S. cerevisiae deletion strains, locus YMR223W, strain ubp8, stronger effect = lower value 1.01 | S. cerevisiae deletion strains, locus YMR231W, strain pep5, stronger effect = lower value 1.01 | S. cerevisiae deletion strains, locus YMR263W, strain SAP30, stronger effect = lower value 1.01 | S. cerevisiae deletion strains, locus YMR307W, strain GAS1, stronger effect = lower value 1.03 | S. cerevisiae deletion strains, locus YNL067W, strain RPL9B, stronger effect = lower value 1 | S. cerevisiae deletion strains, locus YNL071W, strain lat1, stronger effect = lower value 1.01 | S. cerevisiae deletion strains, locus YNL153C, strain GIM3, stronger effect = lower value 1.01 | S. cerevisiae deletion strains, locus YNL183C, strain NPR1, stronger effect = lower value 0.943 | S. cerevisiae deletion strains, locus YNL209W, strain ssb2, stronger effect = lower value 1.04 | S. cerevisiae deletion strains, locus YNL233W, strain BNI4, stronger effect = lower value 0.988 | S. cerevisiae deletion strains, locus YNL248C, strain rpa49, stronger effect = lower value 1.05 | S. cerevisiae deletion strains, locus YNL250W, strain rad50, stronger effect = lower value 1.01 | S. cerevisiae deletion strains, locus YNL271C, strain bni1, stronger effect = lower value 0.995 | S. cerevisiae deletion strains, locus YNL298W, strain CLA4, stronger effect = lower value 1.02 | S. cerevisiae deletion strains, locus YNL307C, strain MCK1, stronger effect = lower value 1.02 | S. cerevisiae deletion strains, locus YNL322C, strain KRE1 (second series), stronger effect = lower value 1.02 | S. cerevisiae deletion strains, locus YNL322C, strain KRE1, stronger effect = lower value 1 | S. cerevisiae deletion strains, locus YNR049C, strain mso1, stronger effect = lower value 1.02 | S. cerevisiae deletion strains, locus YNR052C, strain pop2, stronger effect = lower value 1.02 | S. cerevisiae deletion strains, locus YOL006C, strain TOP1, stronger effect = lower value 1 | S. cerevisiae deletion strains, locus YOL012C, strain htz1 0.768 | S. cerevisiae deletion strains, locus YOL147C, strain pex11, stronger effect = lower value 1.02 | S. cerevisiae deletion strains, locus YOR001W, strain rrp6, stronger effect = lower value 1.03 | S. cerevisiae deletion strains, locus YOR061W, strain CKA2, stronger effect = lower value 1 | S. cerevisiae deletion strains, locus YOR069W, strain VPS5, stronger effect = lower value 1 | S. cerevisiae deletion strains, locus YOR070C, strain gyp1, stronger effect = lower value 1.03 | S. cerevisiae deletion strains, locus YOR080W, strain dia2, stronger effect = lower value 1.02 | S. cerevisiae deletion strains, locus YOR083W, strain WHI5, stronger effect = lower value 0.999 | S. cerevisiae deletion strains, locus YOR106W, strain vam3, stronger effect = lower value 0.998 | S. cerevisiae deletion strains, locus YOR136W, strain idh2, stronger effect = lower value 1.02 | S. cerevisiae deletion strains, locus YOR144C, strain elg1, stronger effect = lower value 1.02 | S. cerevisiae deletion strains, locus YOR184W, strain ser1, stronger effect = lower value 1.02 | S. cerevisiae deletion strains, locus YOR231W, strain MKK1, stronger effect = lower value 0.985 | S. cerevisiae deletion strains, locus YOR265W, strain rbl2, stronger effect = lower value 1 | S. cerevisiae deletion strains, locus YOR270C, strain vph1, stronger effect = lower value 1.01 | S. cerevisiae deletion strains, locus YOR290C, strain snf2, stronger effect = lower value 0.974 | S. cerevisiae deletion strains, locus YOR316C, strain cot1, stronger effect = lower value 1.02 | S. cerevisiae deletion strains, locus YPL051W, strain arl3, stronger effect = lower value 1.02 | S. cerevisiae deletion strains, locus YPL078C, strain atp4, stronger effect = lower value 0.985 | S. cerevisiae deletion strains, locus YPL106C, strain sse1, stronger effect = lower value 1 | S. cerevisiae deletion strains, locus YPL240C, strain hsp82, stronger effect = lower value 1.01 | S. cerevisiae deletion strains, locus YPL256C, strain CLN2, stronger effect = lower value 0.981 | S. cerevisiae deletion strains, locus YPR119W, strain clb2, stronger effect = lower value 1.01 | S. cerevisiae deletion strains, locus YPR141C, strain kar3, stronger effect = lower value 1.02 | S. cerevisiae deletion strains, locus YPR163C, strain tif3, stronger effect = lower value 1.01 | S. cerevisiae deletion strains, locus YPR167C, strain met16, stronger effect = lower value 1.02 | S. cerevisiae deletion strains, strain wtn01, stronger effect = lower value 1.01 | S. cerevisiae strains, strain wild type, stronger effect = lower value 1.01
